Columns and labels:
Assay in all cases: log2 ratio of Biotin-Ahx-Ub-VS probe labelling (fragment/DMSO); higher = less target engagement (more negative = stronger competition), active = hit call of the paper (q ≤ 0.05, log2 ratio ≤ -1)
Details in all cases: compound concentration: 200 uM; treatment time: 3 h
USP42 = biological target: T1, USP42 (UniProt Q9H9J4)
T1 sequence (whole entry): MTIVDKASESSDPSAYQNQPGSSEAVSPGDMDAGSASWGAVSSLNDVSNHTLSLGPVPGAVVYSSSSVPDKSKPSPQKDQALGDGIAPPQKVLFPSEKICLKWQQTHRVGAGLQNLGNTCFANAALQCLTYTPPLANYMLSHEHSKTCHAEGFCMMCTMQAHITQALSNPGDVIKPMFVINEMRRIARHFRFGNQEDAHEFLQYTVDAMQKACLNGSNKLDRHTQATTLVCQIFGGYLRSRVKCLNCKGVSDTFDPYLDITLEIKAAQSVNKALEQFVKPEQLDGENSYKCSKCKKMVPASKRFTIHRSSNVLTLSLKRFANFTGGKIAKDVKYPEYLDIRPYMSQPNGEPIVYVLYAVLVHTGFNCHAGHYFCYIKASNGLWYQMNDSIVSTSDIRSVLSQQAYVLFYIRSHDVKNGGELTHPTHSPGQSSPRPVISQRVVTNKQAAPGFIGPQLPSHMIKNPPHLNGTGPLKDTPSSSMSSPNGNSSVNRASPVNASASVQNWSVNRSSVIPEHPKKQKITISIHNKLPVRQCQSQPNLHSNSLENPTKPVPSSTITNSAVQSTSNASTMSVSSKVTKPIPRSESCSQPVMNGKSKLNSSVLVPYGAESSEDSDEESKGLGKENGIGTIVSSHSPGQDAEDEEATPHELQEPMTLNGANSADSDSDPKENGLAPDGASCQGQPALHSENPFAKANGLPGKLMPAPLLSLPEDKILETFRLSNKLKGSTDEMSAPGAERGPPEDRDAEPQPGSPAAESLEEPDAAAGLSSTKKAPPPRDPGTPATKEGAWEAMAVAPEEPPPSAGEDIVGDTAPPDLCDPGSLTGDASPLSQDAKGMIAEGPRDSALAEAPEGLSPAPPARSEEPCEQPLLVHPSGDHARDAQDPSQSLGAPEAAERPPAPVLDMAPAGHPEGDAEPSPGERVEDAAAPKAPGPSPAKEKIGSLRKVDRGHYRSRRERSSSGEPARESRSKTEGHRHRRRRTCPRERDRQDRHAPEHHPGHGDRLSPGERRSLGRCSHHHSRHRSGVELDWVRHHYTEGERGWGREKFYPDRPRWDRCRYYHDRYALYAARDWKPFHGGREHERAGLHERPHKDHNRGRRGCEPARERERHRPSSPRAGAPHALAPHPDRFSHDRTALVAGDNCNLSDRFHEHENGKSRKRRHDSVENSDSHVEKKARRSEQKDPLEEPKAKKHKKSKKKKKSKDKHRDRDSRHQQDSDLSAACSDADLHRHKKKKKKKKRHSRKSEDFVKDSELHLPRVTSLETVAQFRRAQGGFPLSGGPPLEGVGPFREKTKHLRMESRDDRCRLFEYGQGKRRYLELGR
Outline: (§1)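 Labelled DUBs from HEK293T lysate were NeutrAvidin-enriched, digested with LysC and trypsin, and run by diaPASEF LC-MS/MS. Before that, each 495 µg sample in Tris/CHAPS/IGEPAL buffer with protease inhibitors was treated in triplicate with fragment at 200 µM or vehicle for 3 h, then with Biotin-Ahx-Ub-VS at 0.5 µM final for 1 h. Values are average log2 ratios of fragment over vehicle by unpaired t-test, based on global-median-normalised Spectronaut label-free quantities from proteins with ≥2 unique peptides.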

USP46 = USP46 (UniProt P62068)
Sequence of USP46 (P62068 whole entry): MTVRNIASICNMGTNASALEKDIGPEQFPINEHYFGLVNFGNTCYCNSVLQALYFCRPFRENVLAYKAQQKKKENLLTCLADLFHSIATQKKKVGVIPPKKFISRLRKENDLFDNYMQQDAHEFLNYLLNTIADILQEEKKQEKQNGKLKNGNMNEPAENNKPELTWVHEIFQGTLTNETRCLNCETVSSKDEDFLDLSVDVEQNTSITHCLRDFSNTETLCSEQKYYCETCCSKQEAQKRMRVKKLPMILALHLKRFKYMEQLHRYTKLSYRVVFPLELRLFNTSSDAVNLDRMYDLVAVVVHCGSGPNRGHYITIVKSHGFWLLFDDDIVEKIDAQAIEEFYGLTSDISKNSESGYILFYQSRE
Outline: as §1

USP47 = biological target: T2, USP47 (UniProt Q96K76)
T2 sequence (whole entry): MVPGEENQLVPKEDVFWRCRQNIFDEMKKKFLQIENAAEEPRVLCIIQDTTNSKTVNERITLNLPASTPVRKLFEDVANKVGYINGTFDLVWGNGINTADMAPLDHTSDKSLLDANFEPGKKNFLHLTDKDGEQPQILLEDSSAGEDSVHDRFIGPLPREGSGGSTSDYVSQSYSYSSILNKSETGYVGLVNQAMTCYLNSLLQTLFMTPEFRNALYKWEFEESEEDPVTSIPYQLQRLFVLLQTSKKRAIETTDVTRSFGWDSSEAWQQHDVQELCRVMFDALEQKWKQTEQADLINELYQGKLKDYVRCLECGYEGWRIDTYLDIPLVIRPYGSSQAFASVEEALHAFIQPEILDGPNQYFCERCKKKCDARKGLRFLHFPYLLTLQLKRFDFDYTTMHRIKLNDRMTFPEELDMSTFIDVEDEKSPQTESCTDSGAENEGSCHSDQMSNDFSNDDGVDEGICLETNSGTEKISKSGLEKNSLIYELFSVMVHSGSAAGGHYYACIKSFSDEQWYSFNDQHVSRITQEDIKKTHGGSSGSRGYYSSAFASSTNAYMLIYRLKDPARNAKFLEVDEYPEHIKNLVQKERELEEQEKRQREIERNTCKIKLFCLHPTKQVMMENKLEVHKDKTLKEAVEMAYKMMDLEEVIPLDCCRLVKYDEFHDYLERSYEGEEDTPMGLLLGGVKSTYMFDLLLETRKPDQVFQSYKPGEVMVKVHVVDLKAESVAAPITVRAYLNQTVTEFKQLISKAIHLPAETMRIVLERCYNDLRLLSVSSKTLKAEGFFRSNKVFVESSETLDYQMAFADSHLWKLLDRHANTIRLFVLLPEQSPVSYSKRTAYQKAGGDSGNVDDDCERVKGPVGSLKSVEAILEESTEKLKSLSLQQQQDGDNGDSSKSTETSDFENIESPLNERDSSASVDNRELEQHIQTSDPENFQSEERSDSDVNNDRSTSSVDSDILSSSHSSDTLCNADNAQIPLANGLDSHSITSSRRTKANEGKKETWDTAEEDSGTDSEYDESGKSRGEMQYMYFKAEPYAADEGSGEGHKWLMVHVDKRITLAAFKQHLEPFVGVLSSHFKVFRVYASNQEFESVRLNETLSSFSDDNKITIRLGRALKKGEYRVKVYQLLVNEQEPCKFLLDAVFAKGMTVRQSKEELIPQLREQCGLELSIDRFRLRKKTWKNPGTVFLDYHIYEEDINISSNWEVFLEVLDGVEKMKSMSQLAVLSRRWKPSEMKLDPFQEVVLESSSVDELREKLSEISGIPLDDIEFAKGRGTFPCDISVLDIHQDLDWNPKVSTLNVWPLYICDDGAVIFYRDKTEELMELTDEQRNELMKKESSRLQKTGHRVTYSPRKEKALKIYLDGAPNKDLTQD
Outline: as §1

USP48 = biological target: T3, USP48 (UniProt Q86UV5)
T3 sequence (whole entry): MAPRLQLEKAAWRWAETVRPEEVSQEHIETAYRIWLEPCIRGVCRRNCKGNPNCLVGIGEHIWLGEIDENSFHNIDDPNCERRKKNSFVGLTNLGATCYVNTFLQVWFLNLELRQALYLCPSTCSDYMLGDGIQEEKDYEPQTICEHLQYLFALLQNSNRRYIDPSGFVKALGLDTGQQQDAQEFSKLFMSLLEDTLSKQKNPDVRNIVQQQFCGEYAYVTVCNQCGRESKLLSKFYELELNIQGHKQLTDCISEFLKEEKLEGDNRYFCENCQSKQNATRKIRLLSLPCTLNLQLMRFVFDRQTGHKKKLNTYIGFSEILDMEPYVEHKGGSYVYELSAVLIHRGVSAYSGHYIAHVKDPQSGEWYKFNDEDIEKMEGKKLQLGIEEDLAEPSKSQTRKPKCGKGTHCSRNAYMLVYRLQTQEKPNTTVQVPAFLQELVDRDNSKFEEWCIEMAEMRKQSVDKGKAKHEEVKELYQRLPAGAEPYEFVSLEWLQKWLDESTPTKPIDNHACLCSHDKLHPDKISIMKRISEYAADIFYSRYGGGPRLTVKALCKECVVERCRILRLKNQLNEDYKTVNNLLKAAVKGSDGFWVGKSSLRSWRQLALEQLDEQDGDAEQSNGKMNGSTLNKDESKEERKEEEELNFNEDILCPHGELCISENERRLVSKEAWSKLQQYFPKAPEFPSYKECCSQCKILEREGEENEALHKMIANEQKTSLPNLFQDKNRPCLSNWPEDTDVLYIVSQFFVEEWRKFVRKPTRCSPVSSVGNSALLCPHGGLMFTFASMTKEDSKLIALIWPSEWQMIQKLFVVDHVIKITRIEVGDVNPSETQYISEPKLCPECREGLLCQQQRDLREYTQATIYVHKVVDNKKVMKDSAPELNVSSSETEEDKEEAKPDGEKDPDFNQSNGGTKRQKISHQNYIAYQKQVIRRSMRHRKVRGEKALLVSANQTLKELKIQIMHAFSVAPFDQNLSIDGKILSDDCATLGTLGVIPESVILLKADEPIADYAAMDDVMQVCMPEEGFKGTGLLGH
Outline: as §1

USP5 = biological target: T4, USP5 (UniProt P45974)
T4 sequence (whole entry): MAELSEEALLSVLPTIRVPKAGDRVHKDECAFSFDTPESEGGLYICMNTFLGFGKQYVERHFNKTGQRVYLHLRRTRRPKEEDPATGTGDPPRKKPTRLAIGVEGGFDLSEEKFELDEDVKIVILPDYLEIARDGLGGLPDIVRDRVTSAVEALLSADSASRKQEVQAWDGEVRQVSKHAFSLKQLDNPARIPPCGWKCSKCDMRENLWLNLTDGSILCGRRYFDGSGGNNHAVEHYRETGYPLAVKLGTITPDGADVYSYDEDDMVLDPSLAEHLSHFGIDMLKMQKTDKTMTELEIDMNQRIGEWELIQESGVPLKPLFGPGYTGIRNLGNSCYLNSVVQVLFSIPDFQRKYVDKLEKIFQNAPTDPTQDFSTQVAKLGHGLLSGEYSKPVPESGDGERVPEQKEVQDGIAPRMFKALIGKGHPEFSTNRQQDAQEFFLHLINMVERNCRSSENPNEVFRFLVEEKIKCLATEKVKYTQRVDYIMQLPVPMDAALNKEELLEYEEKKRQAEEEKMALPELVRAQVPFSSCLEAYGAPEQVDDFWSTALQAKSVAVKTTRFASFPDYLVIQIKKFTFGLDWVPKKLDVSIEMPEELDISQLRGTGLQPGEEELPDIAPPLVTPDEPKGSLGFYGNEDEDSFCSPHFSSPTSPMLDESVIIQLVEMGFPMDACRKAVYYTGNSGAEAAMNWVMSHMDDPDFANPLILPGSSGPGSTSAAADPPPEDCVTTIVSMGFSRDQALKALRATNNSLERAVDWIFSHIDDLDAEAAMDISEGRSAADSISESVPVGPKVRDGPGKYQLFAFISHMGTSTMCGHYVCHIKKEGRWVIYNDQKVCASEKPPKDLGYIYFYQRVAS
Outline: as §1

USP54 = USP54 (UniProt Q70EL1)
Sequence of USP54 (Q70EL1 whole entry): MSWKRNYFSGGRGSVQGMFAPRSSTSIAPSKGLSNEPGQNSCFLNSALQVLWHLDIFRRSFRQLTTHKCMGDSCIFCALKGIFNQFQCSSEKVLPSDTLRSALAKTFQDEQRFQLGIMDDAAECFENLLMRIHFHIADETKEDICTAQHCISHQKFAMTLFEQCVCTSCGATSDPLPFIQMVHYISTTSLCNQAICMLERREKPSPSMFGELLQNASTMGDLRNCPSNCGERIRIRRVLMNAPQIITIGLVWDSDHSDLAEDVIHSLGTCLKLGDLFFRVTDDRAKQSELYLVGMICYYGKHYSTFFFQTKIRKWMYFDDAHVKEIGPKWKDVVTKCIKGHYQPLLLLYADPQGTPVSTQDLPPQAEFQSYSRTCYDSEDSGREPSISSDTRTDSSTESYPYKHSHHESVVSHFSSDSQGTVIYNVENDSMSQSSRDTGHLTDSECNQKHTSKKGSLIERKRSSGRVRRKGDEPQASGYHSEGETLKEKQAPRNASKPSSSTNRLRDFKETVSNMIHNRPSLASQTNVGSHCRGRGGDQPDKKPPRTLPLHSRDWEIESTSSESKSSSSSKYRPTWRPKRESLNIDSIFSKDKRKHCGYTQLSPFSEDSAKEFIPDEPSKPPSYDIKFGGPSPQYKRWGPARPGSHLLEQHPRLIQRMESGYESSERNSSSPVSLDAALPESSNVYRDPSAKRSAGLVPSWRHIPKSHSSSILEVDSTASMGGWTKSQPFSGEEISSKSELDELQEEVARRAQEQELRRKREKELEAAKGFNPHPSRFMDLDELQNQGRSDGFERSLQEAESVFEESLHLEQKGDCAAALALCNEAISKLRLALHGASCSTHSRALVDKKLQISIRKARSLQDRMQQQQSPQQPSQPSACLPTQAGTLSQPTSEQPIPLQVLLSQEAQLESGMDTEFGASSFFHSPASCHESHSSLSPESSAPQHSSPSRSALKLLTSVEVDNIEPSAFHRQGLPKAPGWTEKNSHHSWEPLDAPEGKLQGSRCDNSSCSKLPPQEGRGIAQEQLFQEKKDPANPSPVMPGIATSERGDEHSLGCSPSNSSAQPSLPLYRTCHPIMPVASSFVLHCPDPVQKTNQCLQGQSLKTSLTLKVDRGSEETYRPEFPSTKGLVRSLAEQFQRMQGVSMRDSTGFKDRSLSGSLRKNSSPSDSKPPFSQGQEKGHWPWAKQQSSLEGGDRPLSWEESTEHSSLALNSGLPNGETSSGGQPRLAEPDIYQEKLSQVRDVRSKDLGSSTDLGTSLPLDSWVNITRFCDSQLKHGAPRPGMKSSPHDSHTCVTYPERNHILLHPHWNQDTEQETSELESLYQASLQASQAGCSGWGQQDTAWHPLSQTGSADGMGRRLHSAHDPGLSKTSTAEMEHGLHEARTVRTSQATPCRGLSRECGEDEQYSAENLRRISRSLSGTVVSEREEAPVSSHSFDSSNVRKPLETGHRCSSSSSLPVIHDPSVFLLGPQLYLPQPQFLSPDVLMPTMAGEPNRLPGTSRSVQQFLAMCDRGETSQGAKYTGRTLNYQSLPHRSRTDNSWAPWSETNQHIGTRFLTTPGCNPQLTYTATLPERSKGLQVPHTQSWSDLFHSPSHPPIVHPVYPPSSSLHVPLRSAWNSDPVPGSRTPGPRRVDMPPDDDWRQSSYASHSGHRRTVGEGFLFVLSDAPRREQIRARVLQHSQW
Outline: as §1

USP7 = USP7 (UniProt Q93009)
Sequence of USP7 (Q93009 whole entry, looked up): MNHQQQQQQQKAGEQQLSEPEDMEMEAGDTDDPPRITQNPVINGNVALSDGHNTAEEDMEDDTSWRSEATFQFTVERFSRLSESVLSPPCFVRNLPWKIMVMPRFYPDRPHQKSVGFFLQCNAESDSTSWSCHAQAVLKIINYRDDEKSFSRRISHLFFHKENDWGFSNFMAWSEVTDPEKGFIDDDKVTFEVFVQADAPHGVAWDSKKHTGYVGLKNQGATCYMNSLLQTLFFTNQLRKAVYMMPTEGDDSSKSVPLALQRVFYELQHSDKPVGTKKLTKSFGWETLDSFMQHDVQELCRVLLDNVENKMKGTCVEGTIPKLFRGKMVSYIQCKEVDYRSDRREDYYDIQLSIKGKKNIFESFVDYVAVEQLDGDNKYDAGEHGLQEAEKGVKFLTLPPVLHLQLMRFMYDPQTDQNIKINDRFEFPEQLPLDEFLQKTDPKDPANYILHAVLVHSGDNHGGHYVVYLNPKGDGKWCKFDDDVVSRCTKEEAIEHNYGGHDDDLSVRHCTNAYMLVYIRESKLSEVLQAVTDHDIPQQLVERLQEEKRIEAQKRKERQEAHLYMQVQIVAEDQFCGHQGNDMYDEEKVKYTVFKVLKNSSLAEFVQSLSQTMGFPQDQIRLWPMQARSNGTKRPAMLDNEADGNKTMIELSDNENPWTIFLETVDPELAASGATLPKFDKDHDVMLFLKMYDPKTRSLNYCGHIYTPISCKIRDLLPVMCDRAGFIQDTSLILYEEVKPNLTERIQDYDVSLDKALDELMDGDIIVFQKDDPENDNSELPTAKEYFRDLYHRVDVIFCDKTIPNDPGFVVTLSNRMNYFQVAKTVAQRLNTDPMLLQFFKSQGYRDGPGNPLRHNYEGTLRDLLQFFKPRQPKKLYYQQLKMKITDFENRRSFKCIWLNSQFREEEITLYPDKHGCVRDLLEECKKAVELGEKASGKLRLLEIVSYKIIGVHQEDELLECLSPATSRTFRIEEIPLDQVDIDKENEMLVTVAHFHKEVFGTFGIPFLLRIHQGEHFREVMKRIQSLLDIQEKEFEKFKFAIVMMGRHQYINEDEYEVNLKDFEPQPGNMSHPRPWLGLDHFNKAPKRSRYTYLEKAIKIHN
Outline: as §1

USP8 = biological target: T5, USP8 (UniProt P40818)
T5 sequence (whole entry): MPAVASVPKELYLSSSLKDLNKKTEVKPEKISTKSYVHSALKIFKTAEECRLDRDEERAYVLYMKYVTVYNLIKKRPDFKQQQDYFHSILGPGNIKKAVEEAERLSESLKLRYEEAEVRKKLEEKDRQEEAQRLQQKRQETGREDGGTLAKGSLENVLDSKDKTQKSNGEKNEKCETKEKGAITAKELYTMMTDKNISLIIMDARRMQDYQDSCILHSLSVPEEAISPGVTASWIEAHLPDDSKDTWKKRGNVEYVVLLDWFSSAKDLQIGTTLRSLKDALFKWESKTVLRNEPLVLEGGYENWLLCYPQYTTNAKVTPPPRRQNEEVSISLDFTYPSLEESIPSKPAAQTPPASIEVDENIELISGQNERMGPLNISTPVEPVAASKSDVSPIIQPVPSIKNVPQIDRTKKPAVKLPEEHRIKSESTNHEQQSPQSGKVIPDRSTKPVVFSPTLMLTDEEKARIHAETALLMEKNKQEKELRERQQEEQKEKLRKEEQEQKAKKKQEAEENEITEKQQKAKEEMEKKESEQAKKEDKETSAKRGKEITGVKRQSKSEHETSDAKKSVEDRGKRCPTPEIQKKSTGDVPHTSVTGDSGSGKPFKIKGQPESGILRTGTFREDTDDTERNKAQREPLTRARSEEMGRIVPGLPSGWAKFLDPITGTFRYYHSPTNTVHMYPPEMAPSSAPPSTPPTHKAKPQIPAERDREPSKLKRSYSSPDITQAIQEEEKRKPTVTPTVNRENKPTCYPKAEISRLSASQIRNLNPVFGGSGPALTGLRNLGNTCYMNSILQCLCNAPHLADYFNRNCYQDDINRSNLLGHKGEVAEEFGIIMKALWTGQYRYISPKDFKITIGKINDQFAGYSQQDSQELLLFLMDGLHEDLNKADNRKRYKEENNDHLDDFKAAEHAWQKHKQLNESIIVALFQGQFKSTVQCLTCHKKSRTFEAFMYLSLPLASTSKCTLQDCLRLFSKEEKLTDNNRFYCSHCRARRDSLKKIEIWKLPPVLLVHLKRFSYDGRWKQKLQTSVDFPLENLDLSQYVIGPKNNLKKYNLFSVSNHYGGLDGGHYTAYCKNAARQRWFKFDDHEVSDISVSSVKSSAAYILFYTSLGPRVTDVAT
Outline: as §1

Measured: log2 ratio of Biotin-Ahx-Ub-VS probe labelling

COc1ccc(C2CCCN2C(=O)CCl)c(OC)c1 (stereo not drawn)
active: USP7 -1.23
inactive: USP42 0.426 | USP46 -0.295 | USP47 -0.378 | USP48 -0.744 | USP5 0.0602 | USP54 0.223 | USP8 -0.00675

— the supplement of paper PMC11732987, “Enantioselective OTUD7B fragment discovery through chemoproteomics screening and high-throughput optimisation” (Communications Chemistry, 2025)
